Laboratory results reported in PubChem BioAssay.
Records with an inconclusive call do not appear. Activity calls are given as the source filed them.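 How the source made its calls, unless noted: active means inhibition above the screen-wide mean plus 3 SD, about 51%; inactive means the rest.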

Assays:
[1] = yeast TOR pathway RPL19A-GFP modulators, primary screen, cell-based, S. cerevisiae, multiplex flow cytometry (AID 1862; in the data active means percent of DMSO control GFP below about 86%;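 further: lower values mimic rapamycin by blocking the RPL19A rise seen in DMSO cells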); settings: S. cerevisiae RPL19A-GFP strain, flow cytometry fluorescence, 3 h; at 10 µM; stronger effect = lower value
[2] = modulators of MEP2-GFP levels in yeast, primary screen, S. cerevisiae, multiplex flow cytometry (AID 1867;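 active means GFP response, as percent of the DMSO control, above the screen-wide mean plus 3 SD, about 139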;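 further: median GFP channel fluorescence of barcode-gated MEP2-GFP cells measured by flow cytometry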); settings: S. cerevisiae MEP2-GFP strain, 3 h, at 10 µM, stronger effect = higher value, 100% means same as DMSO wells
[3] = modulators of CIT2-GFP expression in yeast, primary screen, S. cerevisiae, GFP fusion, multiplex flow cytometry (AID 1870;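 active means percent response above a set limit, the screen-wide mean plus 3 SD, cut at about 130% in these data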;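 further: barcoded CIT2-GFP strain pooled with four other GFP strains with rapamycin as positive control; median GFP fluorescence per well over plate mean of DMSO wells so 100% = DMSO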); settings: 3 h, at 10 µM, stronger effect = higher value
[4] = modulators of LAP4-GFP expression in yeast, primary screen, S. cerevisiae, multiplex flow cytometry (AID 1873;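 active means GFP signal, as percent of the solvent control, above the screen mean plus 3 SD, about 149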); settings: 3 h, at 10 µM, stronger effect = higher value
[5] = modulators of AGP1-GFP expression in yeast TOR pathway, primary screen, cell-based, multiplex flow cytometry, S. cerevisiae (AID 1887;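 active means GFP signal above the screen-wide mean plus 3 SD, that is over about 124.5% of the solvent control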;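 further: AGP1-GFP fusion strain of S. cerevisiae within a five-strain barcoded multiplex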); settings: 3 h, at 10 µM, stronger effect = higher value
[6] = inhibitors of CD8+ T cell-vesicle binding, pilot screen, LFA-1/ICAM-1 modulator project, MLPCN validation set, flow cytometry (AID 2523;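 active means response below a set limit, under 55% cells CD8-positive and vesicle-bound, and CD8 cells' 90th-percentile brightness under 279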;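 on vesicle binding response: mean PE anti-B7-1 fluorescence of CD8+ cells relative to row control; 100% = QL9-loaded vesicles with DMSO vehicle in the same plate row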); settings: 2C mouse CD8+ T cells, at 7 µM, stronger effect = lower value; double positive events: measured here: CD8+/vesicle+ event percentage
[7] = target: Integrin beta-1 (Homo sapiens) + Integrin alpha-4 (Homo sapiens) (UniProt P13612+P05556); experiment: inhibition of HUTS-21 binding to VLA-4, pilot screen, VLA-4 allosteric modulator project, U937 cells, HUTS-21 mAb, flow cytometry, validation set (AID 2674;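 active means inhibition above 50%, about 3 SD of the validation set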;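 further: antibody binding induced by the VLA-4 ligand LDV present at three times its Kd; 0% = LDV ligand with antibody and no compound and 100% = antibody without LDV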); settings: HUTS-21 LIBS mAb binding, at 6.7 µM, stronger effect = higher value, binding induced by LDV ligand
Chain of Integrin beta-1 (Homo sapiens) + Integrin alpha-4 (Homo sapiens) (P05556 whole entry, looked up): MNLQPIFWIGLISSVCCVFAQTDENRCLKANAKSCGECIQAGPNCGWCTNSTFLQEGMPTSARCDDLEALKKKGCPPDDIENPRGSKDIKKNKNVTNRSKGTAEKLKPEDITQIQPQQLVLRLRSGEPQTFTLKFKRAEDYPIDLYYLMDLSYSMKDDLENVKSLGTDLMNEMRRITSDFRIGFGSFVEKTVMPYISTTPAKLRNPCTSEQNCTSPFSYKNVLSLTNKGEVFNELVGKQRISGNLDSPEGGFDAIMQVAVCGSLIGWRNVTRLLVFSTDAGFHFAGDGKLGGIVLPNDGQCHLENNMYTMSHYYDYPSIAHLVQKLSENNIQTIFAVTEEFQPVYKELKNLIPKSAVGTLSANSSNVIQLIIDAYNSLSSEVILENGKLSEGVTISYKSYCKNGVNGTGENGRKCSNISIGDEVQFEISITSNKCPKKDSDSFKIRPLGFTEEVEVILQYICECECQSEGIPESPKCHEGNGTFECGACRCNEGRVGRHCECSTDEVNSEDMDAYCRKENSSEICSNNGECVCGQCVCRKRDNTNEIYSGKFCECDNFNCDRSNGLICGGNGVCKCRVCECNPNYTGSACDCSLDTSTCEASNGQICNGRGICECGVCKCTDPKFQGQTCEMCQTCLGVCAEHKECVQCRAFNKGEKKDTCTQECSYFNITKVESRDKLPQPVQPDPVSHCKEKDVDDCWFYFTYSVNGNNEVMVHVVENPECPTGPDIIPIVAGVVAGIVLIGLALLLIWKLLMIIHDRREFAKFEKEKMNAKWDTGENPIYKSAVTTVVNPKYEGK
Chain of Integrin beta-1 (Homo sapiens) + Integrin alpha-4 (Homo sapiens) (P13612 whole entry, looked up): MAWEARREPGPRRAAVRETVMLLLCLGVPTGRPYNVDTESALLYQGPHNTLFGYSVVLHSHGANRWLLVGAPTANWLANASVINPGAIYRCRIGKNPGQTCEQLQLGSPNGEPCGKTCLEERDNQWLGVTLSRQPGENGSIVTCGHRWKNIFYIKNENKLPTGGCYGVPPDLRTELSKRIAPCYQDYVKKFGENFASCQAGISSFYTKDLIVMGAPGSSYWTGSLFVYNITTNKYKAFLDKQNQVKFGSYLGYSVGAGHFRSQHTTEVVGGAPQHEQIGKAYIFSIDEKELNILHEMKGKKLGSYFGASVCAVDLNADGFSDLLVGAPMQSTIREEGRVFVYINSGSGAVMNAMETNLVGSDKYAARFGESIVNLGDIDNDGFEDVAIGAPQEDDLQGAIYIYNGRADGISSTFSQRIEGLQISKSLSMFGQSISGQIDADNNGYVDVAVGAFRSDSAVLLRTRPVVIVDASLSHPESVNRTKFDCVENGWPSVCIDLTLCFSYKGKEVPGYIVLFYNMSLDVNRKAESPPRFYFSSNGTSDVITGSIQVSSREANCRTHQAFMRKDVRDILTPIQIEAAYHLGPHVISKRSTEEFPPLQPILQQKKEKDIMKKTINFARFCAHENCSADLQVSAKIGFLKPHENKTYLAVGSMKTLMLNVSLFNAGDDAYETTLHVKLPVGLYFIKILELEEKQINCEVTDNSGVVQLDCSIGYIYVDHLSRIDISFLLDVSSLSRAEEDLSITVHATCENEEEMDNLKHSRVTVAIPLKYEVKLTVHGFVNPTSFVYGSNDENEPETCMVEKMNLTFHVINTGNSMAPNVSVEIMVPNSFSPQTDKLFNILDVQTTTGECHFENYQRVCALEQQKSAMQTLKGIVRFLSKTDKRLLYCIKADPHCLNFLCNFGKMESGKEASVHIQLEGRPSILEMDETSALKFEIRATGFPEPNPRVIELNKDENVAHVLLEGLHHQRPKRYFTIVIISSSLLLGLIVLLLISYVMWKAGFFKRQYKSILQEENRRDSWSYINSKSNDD

[8] = superoxide lowering in aged yeast cells, pilot screen, validation compound set (AID 2706;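 active means superoxide response below 65% of plate, a cut near 3 SD across the whole screen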;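 further: yeast exposed to compound for one week at 30 degrees C before staining; 100% = mean of all compound wells on the same plate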); settings: S. cerevisiae aging, superoxide DHE fluorescence; at 10 µM, stronger effect = lower value
[9] = target: Beta-adrenergic receptor kinase 1 (Homo sapiens) (UniProt P25098); experiment: GRK2 binders displacing RNA aptamer, biochemical, validation, human GRK2, bead flow cytometry (AID 488806;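 active means aptamer binding inhibition above 30%, about 3 SD of noise from non-fluorescent compounds; inactive means inhibition at or below 30%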); settings: bead-bound GRK2, FAM-aptamer displacement, at 10 µM, stronger effect = higher value
Chain of Beta-adrenergic receptor kinase 1 (Homo sapiens) (P25098 whole entry, looked up): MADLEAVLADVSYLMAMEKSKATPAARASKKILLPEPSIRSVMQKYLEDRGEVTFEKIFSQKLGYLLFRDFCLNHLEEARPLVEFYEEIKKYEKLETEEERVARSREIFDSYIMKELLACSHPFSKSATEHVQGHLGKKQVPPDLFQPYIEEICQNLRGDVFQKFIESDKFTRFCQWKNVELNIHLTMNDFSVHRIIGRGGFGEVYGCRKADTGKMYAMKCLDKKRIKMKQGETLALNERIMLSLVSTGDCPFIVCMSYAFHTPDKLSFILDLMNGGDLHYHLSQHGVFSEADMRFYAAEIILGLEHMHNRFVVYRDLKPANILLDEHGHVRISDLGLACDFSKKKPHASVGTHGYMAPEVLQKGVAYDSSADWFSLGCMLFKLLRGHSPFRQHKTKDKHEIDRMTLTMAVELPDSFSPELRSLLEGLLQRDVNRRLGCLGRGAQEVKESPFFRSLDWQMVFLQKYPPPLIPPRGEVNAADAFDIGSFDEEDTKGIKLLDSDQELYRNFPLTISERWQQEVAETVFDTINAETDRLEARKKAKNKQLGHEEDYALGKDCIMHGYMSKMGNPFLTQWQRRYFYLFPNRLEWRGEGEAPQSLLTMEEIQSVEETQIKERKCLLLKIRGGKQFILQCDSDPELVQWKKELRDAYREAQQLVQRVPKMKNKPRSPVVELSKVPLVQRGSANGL

[10] = target: AP-2 complex subunit beta (Homo sapiens) (UniProt P63010); experiment: inhibitors of arrestin peptide binding to AP2, pilot screen, biochemical, validation set, GST-AP2 beads, flow cytometry (AID 504541;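 active means inhibition above 54%, about 3 SD of non-fluorescent compounds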;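 further: AP2 carries R879A mutation and is captured from E. coli lysate; bead-bound FITC arrestin peptide fluorescence measuring arrestin peptide binding to AP2; 0% = DMSO wells and 100% = excess unlabeled arrestin peptide control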); settings: FITC arrestin peptide, at 10 µM, stronger effect = higher value, AP2 beta2 appendage fragment, R879A mutant
Chain of AP-2 complex subunit beta (Homo sapiens) (P63010 whole entry, looked up, the tested form may be a part, one chain of several): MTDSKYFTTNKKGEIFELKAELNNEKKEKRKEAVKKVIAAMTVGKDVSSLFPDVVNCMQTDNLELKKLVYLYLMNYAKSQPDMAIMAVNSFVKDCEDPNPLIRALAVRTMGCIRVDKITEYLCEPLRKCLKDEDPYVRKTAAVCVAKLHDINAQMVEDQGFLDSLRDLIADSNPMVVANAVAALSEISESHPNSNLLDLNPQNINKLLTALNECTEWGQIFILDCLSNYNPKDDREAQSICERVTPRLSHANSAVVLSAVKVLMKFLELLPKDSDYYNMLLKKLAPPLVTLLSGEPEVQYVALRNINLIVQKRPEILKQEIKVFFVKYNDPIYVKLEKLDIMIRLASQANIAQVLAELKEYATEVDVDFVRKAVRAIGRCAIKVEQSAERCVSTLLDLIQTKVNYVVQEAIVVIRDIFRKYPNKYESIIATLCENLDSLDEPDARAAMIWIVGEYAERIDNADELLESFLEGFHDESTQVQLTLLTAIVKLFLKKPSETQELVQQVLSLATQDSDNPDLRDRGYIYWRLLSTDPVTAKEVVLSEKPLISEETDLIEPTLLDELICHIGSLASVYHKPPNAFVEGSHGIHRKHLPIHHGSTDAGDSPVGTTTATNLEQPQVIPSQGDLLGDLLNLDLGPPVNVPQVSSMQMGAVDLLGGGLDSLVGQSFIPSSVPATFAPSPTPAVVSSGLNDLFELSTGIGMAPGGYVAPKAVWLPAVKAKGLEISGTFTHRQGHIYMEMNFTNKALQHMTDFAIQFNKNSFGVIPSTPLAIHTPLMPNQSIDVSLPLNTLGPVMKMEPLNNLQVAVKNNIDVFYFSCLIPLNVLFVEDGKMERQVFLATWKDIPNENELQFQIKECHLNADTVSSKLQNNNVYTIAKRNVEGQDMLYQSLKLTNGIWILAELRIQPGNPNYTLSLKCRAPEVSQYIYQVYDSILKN

[11] = yeast V-ATPase proton transport modulators, S. cerevisiae, pHLuorin, HTS validation (AID 504600; in the data active means response above about 15%;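 further: plate controls were DMSO for no effect and reference compound for full effect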); settings: S. cerevisiae pHLuorin cytosolic pH, at 10 µM, stronger effect = higher value
[12] = test system: anti-desmoglein-3 scFv antibody binding to human DSG3; experiment: inhibitors of anti-DSG3 scFv binding to DSG3, pilot screen, biochemical, validation compound set, bead-based, flow cytometry (AID 588368;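 active means binding below the plate cutoff, the plate median minus 3 SD, with a reading above zero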;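 further: signal is the median channel fluorescence of bead-bound GFP antibody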); settings: Protein G beads, DSG3-Fc, scFv-GFP binding, at 10 µM, stronger effect = lower value
[13] = inhibitors of fungal efflux pumps CDR1, CDR2, MDR1, pilot screen, validation compound set, multiplex, phenotypic (AID 588506;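 active means efflux inhibition above 0.42, the validation set average plus 4 SD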;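 further: Nile Red retained in cells so higher fluorescence means more efflux inhibition; 0 = negative control wells and 1 = enniatin B 25 µM full block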); settings: S. cerevisiae pump-expressing triplex, Nile Red efflux flow cytometry; at 10 µM; stronger effect = higher value; the pumps come from Candida albicans
[14] = target: ATP-binding cassette sub-family B member 6 (Homo sapiens) (UniProt Q9NP58); experiment: ABCB6 transporter inhibitors, pilot screen, K562-ABCB6 cells, flow cytometry, validation set (AID 588550); settings: K562-ABCB6 porphyrin accumulation, 1 h, at 10 µM, stronger effect = higher value;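 further: 0% = DMSO wells and 100% = benzethonium chloride 70 µM positive control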
Chain of ATP-binding cassette sub-family B member 6 (Homo sapiens) (Q9NP58 whole entry, looked up): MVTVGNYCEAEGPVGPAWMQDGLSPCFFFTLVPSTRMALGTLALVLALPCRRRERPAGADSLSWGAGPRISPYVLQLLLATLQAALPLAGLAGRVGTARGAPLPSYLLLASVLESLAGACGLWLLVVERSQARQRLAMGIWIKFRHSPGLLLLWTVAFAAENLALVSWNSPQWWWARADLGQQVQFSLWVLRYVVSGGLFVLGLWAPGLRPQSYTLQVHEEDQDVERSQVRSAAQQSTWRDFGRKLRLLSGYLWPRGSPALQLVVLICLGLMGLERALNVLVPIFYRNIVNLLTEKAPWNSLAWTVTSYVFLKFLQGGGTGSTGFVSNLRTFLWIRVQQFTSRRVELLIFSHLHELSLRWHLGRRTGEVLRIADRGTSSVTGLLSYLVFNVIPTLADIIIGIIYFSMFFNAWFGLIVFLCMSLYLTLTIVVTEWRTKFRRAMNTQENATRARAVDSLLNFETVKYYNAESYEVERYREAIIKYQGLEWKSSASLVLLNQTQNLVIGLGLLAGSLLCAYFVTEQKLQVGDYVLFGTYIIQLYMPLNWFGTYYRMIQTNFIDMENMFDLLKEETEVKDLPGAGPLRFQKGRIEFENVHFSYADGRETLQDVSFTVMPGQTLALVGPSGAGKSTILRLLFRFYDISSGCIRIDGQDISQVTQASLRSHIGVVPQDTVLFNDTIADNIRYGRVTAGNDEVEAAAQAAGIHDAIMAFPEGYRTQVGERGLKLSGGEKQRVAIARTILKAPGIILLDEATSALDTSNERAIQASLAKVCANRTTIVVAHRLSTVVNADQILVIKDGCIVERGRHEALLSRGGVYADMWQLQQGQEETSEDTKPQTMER

[15] = promoters of myeloid differentiation in arrested cells, primary screen, cell-based, GFP/MAC1 double positive, flow cytometry, validation set (AID 588685;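 active means differentiation response of at least 50%, scaled between solvent and reference control, from cells with both markers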;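 further: compound exposure lasts four days before antibody staining and flow analysis; 0% = DMSO wells and 100% = 5 µM fulvestrant positive control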); settings: ER-HoxA9 marrow cells, stronger effect = higher value, normalized: vehicle 0, fulvestrant 100

Structure (SMILES) | percent of DMSO control GFP [1] | GFP response vs DMSO [2] | percent response of DMSO control [3] | GFP response vs DMSO [4] | GFP response, % of DMSO [5] | double positive events [6] [%] | vesicle binding response [6] | inhibition [7] | superoxide response (% of plate) [8] | aptamer binding inhibition [9] | inhibition [10] | response [11] | binding (% of control) [12] | efflux inhibition (fraction of control) [13] | inhibition [14] | differentiation response [15]
C/C=C/Cn1c(SC)nc2c1c(=O)[nH]c(=O)n2C | 102% (inactive) | 101% (inactive) | 95.9% (inactive) | 93.3% (inactive) | 93.4% (inactive) | 59 | 124% (inactive) | 3.49% (inactive) | 97.4% (inactive) | 0% (inactive) | 34.4% (inactive) | 1.09% (inactive) | 103% (inactive) | 0.78 (active) | 0% (inactive) | -14.7% (inactive)
CC(=O)OCC(=O)C1=CCC2C3CCC4=CC(=O)C=CC4(C)C3(F)C(OC(C)=O)CC12C (centres undefined) | 99.8% (inactive) | 101% (inactive) | 106% (inactive) | 84.3% (inactive) | 105% (inactive) | 59 | 180% (inactive) | 6.29% (inactive) | 87.6% (inactive) | 7% (inactive) | -3.56% (inactive) | 6.47% (inactive) | 96.2% (inactive) | 0.18 (inactive) | 9% (inactive) | -11.5% (inactive)
CCOC(=O)c1ccc2[nH]c(C)c(CCC(C)=O)c(=O)c2c1 | 102% (inactive) | 98.9% (inactive) | 109% (inactive) | 88.3% (inactive) | 97.9% (inactive) | 57.1 | 228% (inactive) | 0.69% (inactive) | 91.5% (inactive) | 1% (inactive) | 1.85% (inactive) | 6.01% (inactive) | 108% (inactive) | -0.12 (inactive) | 6% (inactive) | -11.5% (inactive)
CO[C@@H]1O[C@@H]2COC(c3ccccc3)O[C@@H]2[C@@H](OC)[C@@H]1O (some centres undefined) | 103% (inactive) | 104% (inactive) | 106% (inactive) | 96.4% (inactive) | 99.6% (inactive) | 56 | 166% (inactive) | 5.36% (inactive) | 117% (inactive) | 5% (inactive) | 15.1% (inactive) | 4.1% (inactive) | 102% (inactive) | 0.1 (inactive) | 4% (inactive) | -9.89% (inactive)
COc1cccc(C2CCCN2Cc2nc(CCC(C)C)no2)c1 (centres undefined) | 101% (inactive) | 116% (inactive) | 103% (inactive) | 109% (inactive) | 101% (inactive) | 54.6 | 135% (inactive) | -9.57% (inactive) | 102% (inactive) | 0% (inactive) | 5.57% (inactive) | 3.31% (inactive) | 104% (inactive) | 0.25 (inactive) | 8% (inactive) | 4.64% (inactive)
NC(=O)c1c(-c2ccccc2)oc2ccc(O)cc12 | 100% (inactive) | 97.9% (inactive) | 90% (inactive) | 100% (inactive) | 98.5% (inactive) | 66.7 | 260% (inactive) | 14.7% (inactive) | 90.9% (inactive) | 0% (inactive) | -7.96% (inactive) | -1.1% (inactive) | 102% (inactive) | -0.09 (inactive) | 10% (inactive) | -13.1% (inactive)
O=C1C=CC(=O)C(C2=C3C(=O)N(CCc4ccccc4)CC(=O)N3CCC2)=C1 | 106% (inactive) | 103% (inactive) | 102% (inactive) | 94.3% (inactive) | 104% (inactive) | 42.5 | 92.7% (inactive) | -30.1% (inactive) | 115% (inactive) | 3% (inactive) | 12% (inactive) | -0.59% (inactive) | 101% (inactive) | -0.28 (inactive) | 8% (inactive) | -18% (inactive)
CCCN(CCC)S(=O)(=O)c1ccc(C(=O)O)cc1 | 101% (inactive) | 107% (inactive) | 96.9% (inactive) | 124% (inactive) | 104% (inactive) | 56.2 | 170% (inactive) | 1.62% (inactive) | 104% (inactive) | 1% (inactive) | -3.49% (inactive) | 0.87% (inactive) | 99.3% (inactive) | -0.05 (inactive) | 4% (inactive) | -24.4% (inactive)
CC(=O)Nc1ccc(OS(=O)(=O)c2c(C)cc(C)cc2C)cc1 | 99% (inactive) | 92.8% (inactive) | 98.8% (inactive) | 96.4% (inactive) | 86.7% (inactive) | 47.1 | 166% (inactive) | 10.9% (inactive) | 99.6% (inactive) | -1% (inactive) | -5.36% (inactive) | 0.9% (inactive) | 102% (inactive) | -0.2 (inactive) | 8% (inactive) | -18% (inactive)
O=C(O)c1ccccc1O | 101% (inactive) | 101% (inactive) | 96.9% (inactive) | 97.4% (inactive) | 98.8% (inactive) | 59 | 178% (inactive) | 15.6% (inactive) | 100% (inactive) | 3% (inactive) | 0.05% (inactive) | -0.04% (inactive) | 104% (inactive) | 0.44 (active) | 0% (inactive) | -9.89% (inactive)
COc1cc(OC)cc(C(=O)N[C@@H](CCSC)c2nc3ccccc3[nH]2)c1 | 98% (inactive) | 88.7% (inactive) | 105% (inactive) | 91.3% (inactive) | 96.4% (inactive) | 49.2 | 158% (inactive) | -13.3% (inactive) | 98.5% (inactive) | 1% (inactive) | -7.65% (inactive) | 0.15% (inactive) | 99.3% (inactive) | -0.12 (inactive) | 3% (inactive) | -8.27% (inactive)
CCCC1O[C@@H]2C[C@H]3[C@@H]4CCC5=CC(=O)C=C[C@]5(C)[C@H]4[C@@H](O)C[C@]3(C)[C@]2(C(=O)CO)O1 (some centres undefined) | 100% (inactive) | 108% (inactive) | 108% (inactive) | 100% (inactive) | 106% (inactive) | 58.8 | 217% (inactive) | 4.42% (inactive) | 103% (inactive) | 4% (inactive) | 42.5% (inactive) | -0.18% (inactive) | 104% (inactive) | 0.1 (inactive) | 0% (inactive) | 6.26% (inactive)
O=C(c1ccc(F)cc1)[C@@H]1[C@@H](C(=O)c2ccccc2)[C@@]2(C(=O)Nc3ccccc32)[C@H]2c3ccccc3C=CN12 | 102% (inactive) | 93.8% (inactive) | 106% (inactive) | 102% (inactive) | 102% (inactive) | 43.2 | 172% (inactive) | -183% (inactive) | 121% (inactive) | -3% (inactive) | -24.7% (inactive) | 2.83% (inactive) | 100% (inactive) | 0.03 (inactive) | 3% (inactive) | -19.6% (inactive)
COc1c(C)cc(C(=O)C2CCCN(Cc3ccc(Oc4ncccn4)cc3)C2)cc1C (centres undefined) | 99.5% (inactive) | 107% (inactive) | 112% (inactive) | 103% (inactive) | 103% (inactive) | 56.4 | 202% (inactive) | -4.9% (inactive) | 99.2% (inactive) | 0% (inactive) | 4.02% (inactive) | 0.79% (inactive) | 101% (inactive) | -0.01 (inactive) | 5% (inactive) | -30.9% (inactive)
CN(CCCN1CCOCC1)Cc1cn(C)nc1-c1ccccc1F | 95.5% (inactive) | 106% (inactive) | 104% (inactive) | 124% (inactive) | 114% (inactive) | 62.1 | 246% (inactive) | -8.78% (inactive) | 104% (inactive) | -1% (inactive) | 70.2% (active) | 2.44% (inactive) | 112% (inactive) | 0.04 (inactive) | 2% (inactive) | -1.05% (inactive)
O=c1nc2cccc3c2=c(/c1=C(\O)c1ccccc1)c1ccccc1c3=O | 102% (inactive) | 102% (inactive) | 105% (inactive) | 96.4% (inactive) | 99.3% (inactive) | 47.4 | 175% (inactive) | -23.6% (inactive) | 99.9% (inactive) | 8% (inactive) | 17.9% (inactive) | 1.67% (inactive) | 91% (inactive) | -0.16 (inactive) | 9% (inactive) | -6.66% (inactive)
CC(C)CCOCC(=O)Nc1cccc(C(=O)O)c1 | 99.5% (inactive) | 107% (inactive) | 98.8% (inactive) | 95.4% (inactive) | 99.7% (inactive) | 59.8 | 174% (inactive) | 10.9% (inactive) | 110% (inactive) | 1% (inactive) | 41.3% (inactive) | -5.9% (inactive) | 103% (inactive) | -0.12 (inactive) | 3% (inactive) | 11.1% (inactive)
C[N+]12CCC(CC1)C(OC(=O)C(O)(c1ccccc1)c1ccccc1)C2 (centres undefined) | 96.8% (inactive) | 96.9% (inactive) | 99.8% (inactive) | 100% (inactive) | 95.8% (inactive) | 60.6 | 211% (inactive) | 2.56% (inactive) | 104% (inactive) | -2% (inactive) | -2.25% (inactive) | 2.36% (inactive) | 102% (inactive) | -0.35 (inactive) | 10% (inactive) | -21.2% (inactive)
COc1ccccc1C(=O)c1cc2ccc(O)cc2oc1=O | 103% (inactive) | 110% (inactive) | 105% (inactive) | 100% (inactive) | 100% (inactive) | 57.1 | 147% (inactive) | 12.8% (inactive) | 99.2% (inactive) | 1% (inactive) | -2.87% (inactive) | 5.05% (inactive) | 104% (inactive) | 0.03 (inactive) | -208% (inactive) | -14.7% (inactive)
